Compound activity deposited in PubChem BioAssay by The Scripps Research Institute Molecular Screening Center.
ssDAF12 agonist = S. stercoralis DAF-12 activation, primary screen | HEK293 ssDAF-12/GRIP1 lit1-tk-luc reporter, luminescence; % of 3 µM dafachronic acid response | activation, % at 6.8 µM | 370,000 compounds, 1% hits | AID 652126;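 active means activation above the mean over all tested compounds plus 3 SD, cut at about 0.9% in these data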
hcDAF-12 act = activators of H. contortus DAF-12 nuclear receptor. AID 652067. activation, % at 6.8 µM. HEK293 hcDAF-12 lit1-tk-luc reporter, luminescence; 0% DMSO, 100% Δ7-dafachronic acid. 370,000 compounds, 1.4% hits;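 active means activation above the mean of all tested compounds plus 3 SD, cut at about 5.5% in these data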
SMARCA2 act = activators of SMARCA2 function. MG213 cells, MMTV-luciferase reporter, dexamethasone, overnight. activation, % at 9.1 µM. 370,000 compounds, 1% hits. AID 652017; in the data active means activation above about 7.8%
DAX1 inh-1 = inhibits human nuclear receptor DAX1. 340,000 compounds, 0.99% hits. inhibition, % at 6.75 µM. HEK293 Gal4-DAX1 luciferase reporter, luminescence;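 active means inhibition above the mean over all tested compounds plus 3 SD, cut at about 4.2% in these data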;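 further: inhibition shows as a rise in luminescence from relieved DAX1 repression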
Target sequence (P51843 207-470 limits assumed): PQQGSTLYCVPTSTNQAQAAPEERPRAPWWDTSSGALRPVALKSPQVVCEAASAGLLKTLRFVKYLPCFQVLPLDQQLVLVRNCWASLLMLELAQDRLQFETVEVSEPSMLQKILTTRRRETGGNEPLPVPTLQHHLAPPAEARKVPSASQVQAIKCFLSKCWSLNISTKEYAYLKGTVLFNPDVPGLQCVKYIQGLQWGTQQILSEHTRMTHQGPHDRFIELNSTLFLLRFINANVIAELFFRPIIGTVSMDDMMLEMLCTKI
hgDAF-12 ag = hgDAF-12 agonism, primary luciferase screen; HEK293 GAL4-hgDAF12 UAS-luciferase reporter, agonist luminescence; normalized to butyrate control; activation, % at 6.8 µM; 370,000 compounds, 1.8% hits; AID 687014;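 active means activation above a cutoff set at the mean of all screened compounds plus 3 SD, cut at about 10% in these data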
DAX1 inh-2 = blocks DAX1 repression of SF-1 activated StAR promoter | AID 652010 | HEK293T StAR-luciferase reporter, SF-1/DAX-1 repression relief | inhibition, % at 6.8 µM | 370,000 compounds, 1.1% hits;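 active means inhibition above the mean over all tested compounds plus 3 SD, cut at about 3.6% in these data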;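 further: higher inhibition means more luminescence from relief of DAX-1 repression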
Hits are given with their value; – = inactive; · = no result shown. The list is not random: actives were taken first. Their share in the collection is about 4.8%.

SMILES	ssDAF12 agonist	hcDAF-12 act	SMARCA2 act	DAX1 inh-1	hgDAF-12 ag	DAX1 inh-2
CN(C)c1ccc(C(=O)/C=C/c2ccco2)cc1	0.9	–	–	–	12.7	–
Cc1ccc(NC2=C/C(=N/S(=O)(=O)c3cccs3)c3ccccc3C2=O)cc1	–	5.8	–	–	–	–
C[C@@H]1OC(C2CCCCC2)N(C)[C@H]2C[C@H]3c4[nH]c5c(-c6ccccc6)cccc5c4CCN3C(=O)[C@@H]12 (stereo partly specified)	–	–	–	·	–	–
CN(C)c1cccc(-c2cnc(N3CCC(C(N)=O)CC3)nc2)c1	–	–	·	·	–	·
O=c1[nH]c2cc(Br)c(Br)nc2[nH]1	–	–	–	·	–	–
COc1ccc(S(=O)(=O)N2CCN(C(=O)CSc3nc4ccccc4nc3N3CCCCC3)CC2)cc1	–	–	–	·	–	–
CC(=NNc1cc(C)c2ccccc2n1)c1ccccn1	0.9	–	–	·	–	–
O=C(NC(CC(=O)N1CCN(c2ccccc2)CC1)c1ccccc1)c1ccccc1 (stereo unspecified)	–	–	–	–	–	–
O=C(c1ccc(F)cc1)C1CCN(Cc2ccccc2F)CC1	–	–	–	–	–	–
Nc1[nH]c(C(=O)c2ccccc2)c(-c2ccccc2)c1C(=O)NCCc1c[nH]c2ccccc12	–	–	–	·	–	–
CC(=O)c1ccc(NC(=O)c2cc(C)nc3ccccc23)cc1	–	–	–	4.4	–	–
CC1CCN(c2ccc(C(=O)O)cc2NS(=O)(=O)c2ccccc2)CC1	–	–	–	·	–	–
CCN(C)C(=O)CN1C(=O)C2CCCCN2C(=O)c2ccccc21 (stereo unspecified)	–	–	–	·	–	–
Cc1ccccc1Oc1ccc2c(c1)[C@@H]1C[C@H](N(C)C(=O)c3ccco3)[C@H]([C@H](C)O)C(=O)N1CC2	–	–	–	–	–	–
Clc1cccc(Cl)c1C[n+]1cccc2ccccc21	–	–	–	–	–	–
COC(=O)C1CN(Cc2cn(Cc3ccc(OC)cc3)nn2)CCS(=O)(=O)N1Cc1ccc(OC)cc1 (stereo unspecified)	–	–	–	·	–	–
O=C(N[C@@H](Cc1cccnc1)C(=O)N1CCC[C@H]1C(=O)NCCc1ccccc1Cl)c1cccs1	–	–	–	·	–	–
O=C(COC(=O)c1cccc(-n2cnnn2)c1)Nc1c(Cl)cccc1C(F)(F)F	–	–	–	–	–	3.9
Cc1ccc(C(=O)N/C(=C\c2ccco2)C(=O)NCc2cccnc2)cc1	–	–	8.0	–	–	–
Cc1nc(N)sc1C(=O)N/N=C/c1c[nH]c2ccccc12	–	–	–	–	10.7	–
CC(C)CSc1nnc(N)s1	–	–	–	–	–	–
O=C(Nc1ccc2c(c1)OCO2)Nc1ccc(Cl)cc1Cl	–	–	–	–	–	–
CCc1ccc(-c2csc(NC(=O)C3=COCCO3)n2)cc1	–	–	–	–	–	4.2
Cc1oc2c(C)c3oc(=O)c(CCC(=O)NCCCN4CCCC4=O)c(C)c3cc2c1C	–	–	–	4.3	–	–
COc1cc(CN2CCC(CCC(=O)NC3CC3)CC2)cc(Cl)c1OC	–	–	–	5.2	–	–
SMILES	ssDAF12 agonist	hcDAF-12 act	SMARCA2 act	DAX1 inh-1	hgDAF-12 ag	DAX1 inh-2
CSc1nc(N)nc(C2CC2)n1	–	–	–	4.8	–	–
CCCCn1c(O)c2n(c1=O)Cc1ccccc1N=C2c1ccc(OC)cc1	–	5.6	–	·	–	–
O=C(N/N=C/c1ccc(F)cc1)c1cc(-c2ccc3c(c2)OCO3)n[nH]1	–	–	–	4.6	–	–
Cc1cc(C(=O)CSc2nnc(-c3ccncc3)n2-c2ccccc2)c(C)n1C	–	–	–	7.4	–	–
Nc1ccc(F)c(CN2CCN(c3ncc(Cc4ccccc4)cn3)CC2)c1	–	–	–	·	–	–
O=C(Cn1nnc(-c2ccccc2F)n1)Nc1ccc(F)cc1F	–	–	–	·	–	–
COC(=O)[C@H](N[C@H](/C=C/c1ccccc1)[C@@H](O)Cc1ccccc1)c1ccccc1	–	–	–	·	–	–
CCn1c(=O)c([N+](=O)[O-])c(NCCc2ccccc2)c2ccccc21	·	·	·	–	·	·
C/C(=N\NC(=O)c1ccccc1F)c1ccc2c(c1)Nc1ccccc1S2	–	–	–	–	10.7	–
COC(=O)[C@]12C[C@H](CC(=O)N3CCCC3)C(=O)N(Cc3ccc4c(c3)OCO4)C1=C[C@H](COCc1ccccc1)O[C@@H]2C	–	–	–	·	–	–
C#CCN1CC(N(C)CCOC(=O)CC2C=CCC2)CS1(=O)=O (stereo unspecified)	–	–	–	·	–	–
CCN1C(=O)CCN(C2CCCC2)c2nc(Nc3ccc(C(=O)NC4CCN(C)CC4)cc3OC)ncc21	–	–	–	8.2	–	–
CC(=O)c1ccc(N=Nc2c(C)[nH]n(-c3ccccc3)c2=O)cc1	0.9	–	–	–	–	–
COC(=O)c1ccc(NC(=O)Nc2cccc(F)c2)cc1	–	–	–	–	11	–
O=C(Nc1ccc(F)cc1)OCc1cn(Cc2cccc(C(F)(F)F)c2)nn1	–	–	–	·	–	–
Cc1c(/C=C(\CC(=O)O)c2nc3ccccc3s2)cc(C#N)n1C	–	5.6	–	–	–	–
CCc1ccc(NC(=O)c2noc3c2CCc2ccccc2-3)cc1	–	–	–	–	–	–
Nc1nc2c(ncn2[C@@H]2O[C@H](C(=O)N[C@H](Cc3ccccc3)C(=O)NCCCc3ccccc3)[C@@H](O)[C@H]2O)c(=O)[nH]1	–	–	–	·	–	–
CCSc1nnc(-c2ccc(OC)cc2)o1	–	–	–	–	12	–
COCCCNC(=O)C[C@H]1C[C@@]2(C(=O)OC)C(=C[C@H](C(C)C)O[C@@H]2C2CC2)N(Cc2ccco2)C1=O	–	–	–	·	–	–
COC(=O)C[C@@H]1CC[C@H]2[C@@H](COc3ccc(NC(=O)Nc4ccc(C)cc4)cc3C(=O)N2C)O1	–	–	–	·	–	–
Cc1ccc(NC(=O)Cc2ccc(F)cc2)c(S(=O)(=O)N2CCOCC2)c1	–	–	–	·	–	–
Cc1cnc(C(=O)NCCc2ccc(Cl)cc2)cn1	–	–	–	–	–	4.0
COc1ccc2c(c1)CC/C2=N\OC(=O)c1ccccc1C	2.1	–	–	–	–	–
COc1cc([N+](=O)[O-])ccc1NC(=S)Nc1cccc(C(=O)O)c1	–	7.0	–	–	–	–
NC(=O)C1CCCN(Cc2ccc3ccccc3c2)C1 (stereo unspecified)	–	–	–	5.1	–	–
Cc1nc2ccccc2c(=O)n1/N=C/c1ccc(N(C)C)cc1	–	–	–	–	–	–
O=[N+]([O-])c1cc2c(c(CSc3ncccn3)c1)OCOC2	–	–	–	6.9	–	–
CC(=O)Nc1ccc(S(=O)(=O)NCc2ccccn2)cc1	–	–	–	4.3	–	–
COc1ccc(NC(=O)Cn2c3ccc(OC)cc3c3nc4n(c(=O)c32)CCS4)cc1	–	–	–	–	–	–
